Screening results (PubChem BioAssay)
LANA-H2A inh: blocks KSHV LANA binding to histone H2A/H2B; Q9QR71; cell-free LANA-H2A/H2B peptide, fluorescence polarization; inhibition, % (no concentration beside the values); 320,000 tested, 0.6% active; AID 2629; in the data active means inhibition mostly above about 10%, no sharp cut-off; inactive means mostly below about 6.7%
LANA DNA inh: KSHV C-LANA DNA binding inhibition | MBP-C-LANA/FAM-LBS DNA binding, fluorescence polarization | inhibition, % at 9 µM | 340,000 tested, 0.078% active;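 active means highest replicate inhibition at or above 60% at 9 µM, even if other replicates fall short; inactive means all replicates below 60% inhibition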;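 further: 0% = neutral control wells and 100% = 4 µM acridine orange control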
RTF Ca sens inh: cardiac RTF calcium desensitization | P19429+P45379 | IANBD-labeled cardiac RTF, Ca2+ fluorescence | inhibition, % at 7.15 µM | 340,000 tested, 0.12% active | AID 493244;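 active means inhibition above the mean inhibition of all tested compounds plus 3 SD, cut at about 17% in these data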;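 further: assay run at fixed EC70 calcium of 1.6 mM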
RTF Ca sens act: increases calcium sensitivity of human cardiac regulated thin filaments; P19429+P45379; IANBD-labeled TnC RTF fluorescence at EC20 calcium; 0% EC20 calcium, 100% full calcium; activation, % at 7.2 µM; AID 493008; 340,000 tested, 0.24% active;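 active means activation above the mean over all tested compounds plus 3 SD, cut at about 30% in these data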;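 further: rise in fluorescence read as greater calcium sensitivity of cardiac thin filaments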
Keap1 Nrf2 FP: disrupts human Keap1 binding to Nrf2 peptide; Keap1 Kelch-Nrf2 peptide fluorescence polarization, 1536-well; AID 504523; inhibition, % at 9.4 µM; 340,000 tested, 0.15% active; in the data active means inhibition above about 12%;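 further: human Keap1 Kelch domain with fluorescein labeled Nrf2 9mer peptide probe; 0% = neutral control wells and 100% = peptide positive control; higher means more block of Keap1 binding to Nrf2 peptide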
* hit, by the source's call; i = inactive; · = not tested or not shown; + = active, no number. Shown are actives, neighbours in structure and some others; about 1% of the full set was active somewhere.

SMILES	LANA-H2A inh	LANA DNA inh	RTF Ca sens inh	RTF Ca sens act	Keap1 Nrf2 FP
Cc1onc(-c2ccccc2)c1C(=O)N1CCN(c2ccc([N+](=O)[O-])cc2)CC1	16*	0	11	-6	1
O=C(CC1CCCC1)N1CCN(S(=O)(=O)c2ccccc2)CC1	-25	·	-125	33*	-44
C=CCOc1cccc(C(=O)N2CCCC(CNS(=O)(=O)c3cccs3)C2)c1 (stereo not given)	-3	0	-1	4	2
Cn1nc(N)c2c(-c3ccc(Cl)cc3)c(C#N)c(N)nc21	-3	-1	-1	11	1
COc1ccc(CCNC(=O)c2ccc3nc(-c4ccco4)c(-c4ccco4)nc3c2)cc1OC	-6	10	20*	-4	5
CCCCNC(=O)COC(=O)c1cc(C)oc1C	2	-1	7	9	-3
CNC(=O)NC(=O)COc1ccc2oc3c(c2c1)CCCC3	-2	-1	6	-3	0
O=c1nc2c(O)cccn2c2c1c(=O)[nH]c1ccccc12	·	18	-45	40*	4
CC(=O)n1nc2nc(C)cc(C)c2c1N	5	1	-8	3	-2
CCn1c(=O)[nH]c2cc(Cl)c(Cl)cc21	-2	1	-8	2	-3
O=C(Nc1ccccc1C(=O)NCCCN1CCOCC1)c1ccccc1	7	1	-1	-1	-1
COc1ccc2c(c1)C(=O)Cc1ccccc1O2	17*	0	-2	3	-5
Cc1ccc(S(=O)(=O)NC2CCCCC2)cc1	45*	3	-7	-5	5
CC1Cc2ccccc2N1C(=O)CSc1nccc(=O)[nH]1 (stereo not given)	6	0	-5	-2	-9
Cc1ccccc1-c1nnc(SCC(=O)Nc2ccc3c(c2)OCCO3)n1N	-2	0	1	-3	-1
COc1ccccc1N1CCN(C(=O)c2cc(-c3ccc(C)cc3)on2)CC1	5	-2	-6	3	4
CCNC(=O)C1CC(=O)N(Cc2ccc(F)cc2)C(=Nc2ccc(OC)cc2)S1 (stereo not given)	-4	-3	-8	3	-6
CCCCCCCCOc1ccc(C2OC34CCCCC3C(C#N)(C#N)C2(C#N)C(=N)O4)cc1 (stereo not given)	4	56	-40	22	28*
OCCCc1nc2n(n1)C(c1cccs1)C=C(c1ccccc1)N2 (stereo not given)	68*	·	·	·	·
COc1cc(OC)c(OC)cc1/C=C1/Cc2ccccc2C1=O	-2	1	-60	31*	-27
CCC(=O)Nc1ccc(C(=O)COC(=O)Cc2ccsc2)cc1	18*	1	-4	-1	-7
CC1=NN(c2ccccc2)C(=O)/C1=C\c1ccc(Oc2ccc([N+](=O)[O-])cc2[N+](=O)[O-])cc1	22*	0	-10	2	1
COc1ccc(/C=N/N=C2/NC(=O)CC(C(=O)O)S2)cc1 (stereo not given)	1	1	2	3	7
CCN1CCc2c(sc(NC(=O)Nc3ccc(Cl)c(Cl)c3)c2C(N)=O)C1	-13	18	i	152*	-47
COCCN1C(=O)/C(=C/c2ccc(N3CCCC3)cc2C)SC1=S	-4	0	-76	69*	-4
SMILES	LANA-H2A inh	LANA DNA inh	RTF Ca sens inh	RTF Ca sens act	Keap1 Nrf2 FP
OC(C#CCN1CCCCCC1)(c1ccccc1)c1cccnc1 (stereo not given)	15*	6	-1	12	-1
CC(=O)Oc1ccc2c(c1)O/C(=C\c1ccncc1)C2=O	3	37	-80	60*	2
CN(C)c1cccc(C(=O)OC(C(=O)Nc2ccc([N+](=O)[O-])cc2Br)c2ccccc2)c1 (stereo not given)	-1	2	-10	1	-6
Cc1cc(C)c(NC(=O)c2cc(C(=O)O)ccc2C(=O)O)c([N+](=O)[O-])c1	12*	0	-5	-2	0
COc1ccc(C(=O)CN2C(=O)NC(C)(c3ccccc3)C2=O)cc1OC (stereo not given)	1	-2	-1	3	-6
CN(C)Cc1cc(C(F)(F)F)ccc1C(O)(c1ccccc1)c1ccccc1	·	-1	-11	-1	-2
CC(C)(C=O)C1=CC(=O)c2ccccc2C1=O	+	1	-4	-3	1
CC1CCN(C2(O)C(=O)Nc3ccc([N+](=O)[O-])cc32)CC1 (stereo not given)	2	-1	1	-3	-3
